# High-throughput results (PubChem BioAssay)
# Compounds with a hit are over-represented: about 3.2% of the library has one in this group of screens.
# EBV LMP1 NFkB – reduces LMP1-driven NF-kappaB luciferase signal. 350,000 tested, 0.69% active. inhibition, % at 12.5 µM. LMP1-induced NF-kappaB luciferase reporter cells, luminescence. AID 504558; in the data active means inhibition above about 41%;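 further: 0% = neutral control wells and 100% = reference inhibitor control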
# LGR2 antag – blocks bursicon-induced cAMP signaling via Drosophila LGR2 | HEK293 LGR2, CRE-luciferase, bursicon-stimulated, 4 h | inhibition, % at 9.99 µM | 380,000 tested, 0.35% active | AID 720647;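 active means drop in luminescence signal, shown as inhibition above about 50% in the replicate tests, limit read from the data, passing the limit was not always enough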;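 further: agonist challenge used bursicon conditioned medium at about half maximal strength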
# TWEAK Fn14 block – TWEAK-Fn14 signaling inhibition; TWEAK-stimulated Fn14 reporter cells, luciferase luminescence, 8 h; AID 1159606; inhibition, % at 10 µM; 360,000 tested, 2% active; in the data active means inhibition above about 50%
# PAX8 inh HTS – PAX8 transcriptional activity inhibition; RMG-I TPO-luciferase reporter, SteadyGlo, 24 h; inhibition, % at 12.6 µM; 360,000 tested, 1.2% active;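 active means mean replicate inhibition at least 60% with every replicate also reaching 60%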;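 further: luciferase light reporting Pax8 driven TPO promoter activity; plate controls were median of neutral control wells for no effect and mitoxantrone controls for full effect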
# EWS-Fli block – blocks EWS/Fli oncoprotein-driven transcription; A673 NR0B1-luciferase reporter, viability-normalised; AID 651661; inhibition, % at 12.6 µM; 350,000 tested, 0.67% active;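 active means mean inhibition of at least 50% after viability correction, with every replicate also passing that limit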;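 further: firefly luciferase signal divided by Alamar Blue viability fluorescence both relative to DMSO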
# TROY signal inh – TROY signaling inhibition; Q293 LMP1-TROYcd NF-kB luciferase reporter, 4 h; inhibition, % at 10 µM; 360,000 tested, 0.98% active; AID 1347056;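 active means compounds whose plate-normalised and pattern-corrected inhibition of the luciferase reporter signal at the single screening dose is 50% or more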
# The depositor's hits bear a star; ? = inconclusive; nt = not tested or not shown; ! = not confirmed by another sample.
SMILES,EBV LMP1 NFkB,LGR2 antag,TWEAK Fn14 block,PAX8 inh HTS,EWS-Fli block,TROY signal inh
COC(=O)[C@H]1[C@H](CO)[C@H]2Cn3c(ccc(-c4ccc(F)cc4)c3=O)[C@@H]1N2C(C)=O,nt,-3,nt,-10,3,nt
Cc1ccccc1[N+](=O)[O-],-5,3,8,nt,-3,-1
CC(C)CCNC(=O)c1c(N)n(Cc2ccc3c(c2)OCO3)c2nc3ccccc3nc12,-16,nt,49,nt,nt,60*
CC(=O)O[C@H]1C[C@@H]2OC3C=C(C)CCC3(C)[C@@]1(C)[C@@]21CO1 (some centres undefined),91*,102*,97*,110*,27,78*
COC(=O)[C@H]1[C@H](CO)[C@H]2Cn3c(ccc(C4=CCCC4)c3=O)[C@@H]1N2CC1CCCC1,nt,1,nt,nt,-5,nt
C[C@H]1CN([C@@H](C)CO)C(=O)CCCn2cc(nn2)CO[C@H]1CN(C)C(=O)Oc1cccc2ccccc12,nt,2,nt,-2,3,nt
CN(Cc1cccc(-c2ccncc2)c1)C(=O)Oc1ccccc1Cl,nt,nt,75*,nt,nt,49
CN1CCN(c2ccc(S(C)(=O)=O)cc2[N+](=O)[O-])CC1,6,2,12,-8,-1,0
COc1cccc(-c2sc3ccccc3c2-c2ccc(OCCN3CCOCC3)cc2)c1,-1,5,13,9,15,7
O=C(CCCc1ccc(N(CCCl)CCCl)cc1)NCc1ccccc1,42*,-2,3,5,28,13
Cc1ccc(-c2cc(-c3ccc(C)cc3)[n+](-c3ccc(C(=O)O)cc3)c(-c3ccc(C)cc3)c2)cc1,-2,-18,0,-24,-19,5
CC=Cc1ccc2n(c1=O)C[C@@H]1[C@@H](CO)[C@H](C(=O)OC)[C@H]2N1S(=O)(=O)c1cccc(C)c1 (mixture of isomers),nt,-5,nt,nt,-6,nt
N#Cc1c(Br)n(C2OC(CO)C(O)C2O)c2ncnc(N)c12 (centres undefined),-84,31,49,82*,30,11
CC1CCOC(=O)C=CC=CC(=O)OC2CC3OC4C5OC5(C)C(O)CC4(COC(=O)C1O)C2(C)C31CO1 (centres undefined),87*,104*,103*,104*,22,86*
CCCNC(=O)N1[C@@H]2Cn3c(ccc(-c4ccccc4OC)c3=O)[C@H]1[C@@H](C(=O)OC)[C@@H]2CO,nt,14,nt,-1,-4,nt
C=C1C(=O)OC2CC(C)C3C=CC(=O)C3(C)C(O)C12 (centres undefined),93*,nt,102*,nt,nt,26
COc1ccccc1CN1[C@H](CO)[C@H](c2ccccc2)C12CN(C(=O)Cc1ccccc1)C2,nt,5,nt,35,-2,nt
O=C1CNC[C@H]2[C@@H](c3ccc(Br)cc3)[C@@H](CO)N12,nt,8,nt,-7,-11,nt
CNc1cc(Cl)c2nonc2c1[N+](=O)[O-],23,104*,-2,?,31,89*
O=C(Cc1ccccc1)N1C[C@H]2[C@@H](c3ccccc31)[C@H](CO)N2Cc1ccccc1,nt,14,nt,19,8,nt
CN(C)CC(C(=O)Cc1ccccc1)c1ccccc1 (centres undefined),0,16,44,104*,25,-33
C[n+]1c(-c2ccccc2)cc(CCCCc2cc(-c3ccccc3)[n+](C)c(-c3ccccc3)c2)cc1-c1ccccc1,11,19,-17,96*,17,31
O=C(c1ccccc1)C(CN1CCCC1)c1ccccc1 (centres undefined),73*,?,71*,100*,nt,11
CC1CC(C)(O)CC(C(O)CC2CC(=O)NC(=O)C2)C1=O (centres undefined),90*,102*,98*,123*,46,80*
Cc1nc2cc(OC(=O)N(C)Cc3cccc(-c4ccncc4)c3)ccc2s1,nt,nt,93*,nt,nt,66*
CNc1ccc2oc(C[C@H]3O[C@@]4(CC[C@H]3C)O[C@H]([C@H](C)C(=O)c3ccc[nH]3)[C@H](C)C[C@H]4C)nc2c1C(=O)O,70*,-10,104*,81*,43,53*
CC(O)C1C=CC=CC(=O)OC2CC3OC4C5OC5(C)C(O)CC4(COC(=O)C(O)C(C)CCO1)C2(C)C31CO1 (centres undefined),88*,104*,99*,113*,29,86*
CN(C)c1ccc(/C=C/[N+](=O)[O-])cc1,-2,nt,-8,-13,-1,12
CN(Cc1cccc(-c2ccncc2)c1)C(=O)Oc1ccccc1Cc1ccccc1,nt,nt,93*,nt,nt,66*
